Experimental findings from PubChem BioAssay AID1942 (Johns Hopkins Ion Channel Center, 2009) are described below.

In all, about 2,400 compounds went through this assay and about 580 (24%) were called active. Not all results are given here. Unmarked numbers belong to inactive results.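 How the source made its calls: active means activity change at or above the mean plus 3 SD of buffer wells without dofetilide, per plate; inactive means the rest.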

Sequence of Potassium voltage-gated channel subfamily KQT member 2 (Rattus norvegicus) (O88943 whole entry, looked up): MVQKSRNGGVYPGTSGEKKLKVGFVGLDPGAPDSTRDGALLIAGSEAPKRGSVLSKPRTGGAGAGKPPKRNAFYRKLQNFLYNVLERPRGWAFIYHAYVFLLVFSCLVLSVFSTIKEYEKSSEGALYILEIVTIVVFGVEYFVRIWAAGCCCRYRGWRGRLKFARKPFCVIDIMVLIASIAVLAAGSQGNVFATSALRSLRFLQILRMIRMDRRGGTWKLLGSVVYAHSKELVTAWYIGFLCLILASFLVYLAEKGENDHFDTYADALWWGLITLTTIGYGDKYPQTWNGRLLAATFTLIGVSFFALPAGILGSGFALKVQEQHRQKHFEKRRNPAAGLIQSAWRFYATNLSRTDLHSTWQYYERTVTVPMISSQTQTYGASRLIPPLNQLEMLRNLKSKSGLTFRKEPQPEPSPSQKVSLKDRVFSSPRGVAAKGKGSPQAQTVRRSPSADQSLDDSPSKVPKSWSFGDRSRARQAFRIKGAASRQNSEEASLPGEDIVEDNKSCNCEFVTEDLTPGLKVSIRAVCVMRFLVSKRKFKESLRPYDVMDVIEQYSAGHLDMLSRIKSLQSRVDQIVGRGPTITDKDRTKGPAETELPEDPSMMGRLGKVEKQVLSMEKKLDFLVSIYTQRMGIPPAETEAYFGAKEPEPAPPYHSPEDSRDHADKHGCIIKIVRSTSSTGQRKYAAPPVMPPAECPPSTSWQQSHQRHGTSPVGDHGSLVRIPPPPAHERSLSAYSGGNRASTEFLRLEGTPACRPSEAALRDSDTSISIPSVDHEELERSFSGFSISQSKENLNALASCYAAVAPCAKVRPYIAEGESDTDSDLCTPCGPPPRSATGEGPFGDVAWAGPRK

The test has as its target Potassium voltage-gated channel subfamily KQT member 2 (Rattus norvegicus) (UniProt O88943). Kind of test: rat KCNQ2 channel activation by compounds alone, confirmation, counter-screen for hERG block protector project, cell-based, CHO, FluxOR thallium flux (AID 1942).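 Further: normalized value minus buffer-control mean plus three SD of buffer wells.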 The settings on record: CHO-KCNQ2 cells, FluxOR thallium flux fluorescence; at 10 µM; active compounds read high. In general terms: Counterscreens check selectivity or assay interference.
Turning to `CCOc1ccc(N=Nc2ccc(O)c3ncccc23)cc1`, the activity change, less the hit threshold is -5.6%.
Take `Cc1csc(NC(=S)NC(=O)c2ccccc2)n1`: the activity change, less the hit threshold was 7.2% (active).
To `O=C(OCC(=O)N1CCOCC1)c1ccc(Cl)cc1[N+](=O)[O-]` belongs -13.6%.
As to `CCCN1C(=O)/C(=C/c2ccc3c(c2)OCO3)NC1=S`, the activity change, less the hit threshold is -10.1%.
To `CC(C)(C)n1nnnc1C(c1cccs1)N1CCN(Cc2ccccc2)CC1` (configuration not stated) belongs -11.7%; to `Cc1nn(-c2ccccc2)c(N2CCCC2)c1/C=N/O`, -13.5%.
For the molecule `Oc1c(Cl)cc(Cl)cc1Sc1cc(Cl)cc(Cl)c1O`, the activity change, less the hit threshold was -1.7%.
With `COC(=O)C(C)Sc1nnc(Cc2cc(=O)[nH]c(=O)[nH]2)n1-c1cccc(OC)c1` (configuration not stated), the activity change, less the hit threshold is -15.6%.
As for `CCOc1c(OC)ccc2c3c(c(=O)oc12)CCCC3`, the activity change, less the hit threshold is -8.2%.
To `COc1cc(OC)cc(C(=O)NNC(=O)C(=O)Nc2cc(OC)c(Cl)cc2OC)c1` belongs 49.6% (active); to `O=C(NNc1c(F)c(F)cc(F)c1F)c1cc2ccccc2oc1=O`, -13%.
As to `O=C(CN1C(=O)CSCC1=O)Nc1ccc2c(c1)OCO2`, the activity change, less the hit threshold is -7.1%.
To `CCC1=NN(C(=O)c2ccc(Cl)cc2)C(O)(c2ccccc2)C1` (configuration not stated) belongs -23.9%; to `O=C(NC(=S)N1CCN(c2ccc(F)cc2)CC1)c1cccs1`, 25.4% (active); to `Cc1cc(C)nc(NS(=O)(=O)c2ccc(NC(=O)Cc3ccccc3)cc2)n1`, -11.1%.
As for `C=CCNC(=O)COc1ccc(Oc2ccccc2)cc1`, the activity change, less the hit threshold was -6.4%.
Regarding `Cc1cc(C=O)c2c(c1)C=CC1(Oc3ccccc3C(=O)N1C)O2` (configuration not stated), the activity change, less the hit threshold is -0.3%.
For the molecule `Cc1ccc(-n2nc(C)c3c2OC(N)=C(C#N)C3c2ccoc2)cc1` (configuration not stated), the activity change, less the hit threshold is -13.7%.
`Cc1ccc(NC(=O)c2ccc(NC3=NC4CS(=O)(=O)CC4S3)cc2)cc1` (configuration not stated): the activity change, less the hit threshold is -20.8%.
To `NC(=O)Cn1c2[n+](c3ccccc31)CC(O)CS2` (configuration not stated) belongs -19.2%; to `O=[N+]([O-])C1=CC=C2C(=NC3(CCCCC3)N2O)C1=NC1CCCCC1`, -27.4%.
On to `Oc1c(Cl)cc(Cl)cc1/C=N/c1ncn[nH]1`, for which the activity change, less the hit threshold is 23.9% (active).
`O=C(NC(=S)N1CCCc2ccccc21)c1ccc([N+](=O)[O-])cc1`: the activity change, less the hit threshold is 15.1% (active).
As for `CN(Cc1ccsc1)C(=O)CCc1nnc(Cc2c[nH]c3ccccc23)o1`, the activity change, less the hit threshold is -10.9%.
As for `Clc1ccc(Cc2ccccc2)nn1`, the activity change, less the hit threshold is -12.9%.
Turning to `O=C(CCc1ccc(S(=O)(=O)N2CCCCC2)cc1)c1nnc(-c2ccccc2)o1`, the activity change, less the hit threshold was -13.3%.
To `O=C1CC(c2ccco2)CC2=C1C1c3ccccc3C(=O)N1c1ccccc1N2` (configuration not stated) belongs -4.8%.
To `CCC(C)NC(=O)CSc1ncnc2sccc12` (configuration not stated) belongs -14.8%; to `CCCCN(C(=O)CC1CCCC1)c1c(N)n(CC(C)C)c(=O)[nH]c1=O`, -9.9%.
`CCOC(=O)C1=C(Cc2ccc(C)cc2)C(=O)c2ccccc2C1=O`: the activity change, less the hit threshold is -0.5%.
As to `O=C(c1c(O)c2ccccc2oc1=O)C1CCCCC1`, the activity change, less the hit threshold was -4.8%.
For `Cc1ccc(Cn2c(O)c(N=NC(=S)Nc3ccccc3F)c3ccccc32)cc1` the value was -11.4%; for `C=CCn1c2ccccc2c(=O)c2cc(C#Cc3ccsc3)ccc21`, -16%; for `COc1cc(/C=N/Nc2nc(N3CCCC3)nc(N3CCCC3)n2)ccc1OCc1ccccc1F`, -23.8%.
Consider `O=C(NC(=S)N(CCCCO)C1CCCCC1)c1sc2ccccc2c1Cl`, for which the activity change, less the hit threshold was 26% (active).
With `CC1CCN(c2ccc3c(c2)S(=O)(=O)c2ccccc2C3=O)CC1`, the activity change, less the hit threshold was -25.4%.
On to `COC(=O)c1c(NC(=O)C(C)(C)C)csc1C`, for which the activity change, less the hit threshold was -9.2%.
`COc1ccc(C(=O)c2oc3ccccc3c2N)cc1`: the activity change, less the hit threshold was -8.5%.
`Cc1cccc(/C=N/NC(=O)c2cc(Br)ccc2O)n1`: the activity change, less the hit threshold was 0.2% (active).
For `CCOC(=O)c1nnsc1NC(C)=O`, the activity change, less the hit threshold is -19.7%.
As for `O=C(Cn1nc(-c2ccccc2)c2ccccc2c1=O)Nc1ccc(O)cc1`, the activity change, less the hit threshold was -25.7%.
Consider `CN(C)/C(=N\S(=O)(=O)c1ccccc1)c1ccc(F)cc1`, for which the activity change, less the hit threshold was -9.6%.
To `C=CCn1c(=S)[nH]c2scc(-c3ccc(C)o3)c2c1=O` belongs 80.3% (active); to `CCCCCCc1cc2cc(-c3nnc(-c4ccccc4O)o3)c(=O)oc2cc1O`, -7%; to `CSc1ccccc1C(=O)NCc1ccc(C)cc1`, -15.6%.
Turning to `Cc1ccc(C(C)NC(=S)NC2CCCCC2)cc1C` (configuration not stated), the activity change, less the hit threshold was 46.1% (active).
Turning to `O=C(O)c1ccccc1NC(=O)c1cc2ccccc2oc1=O`, the activity change, less the hit threshold was -5.1%.
Consider `C[n+]1ccccc1/C=C/c1c(F)cccc1F`, for which the activity change, less the hit threshold is -10.9%.
On to `CC1=C(C)CS(=O)N(c2ccc(S(N)(=O)=O)cc2)C1` (configuration not stated), for which the activity change, less the hit threshold is -5.8%.
For the molecule `CCCn1c(SCC(=O)Nc2nc(-c3ccc(OC)cc3)cs2)nc2c1c(=O)n(C)c(=O)n2C`, the activity change, less the hit threshold was -16.4%.
For the molecule `CCCCOc1ccc(CC(=O)NCC(=O)O)cc1`, the activity change, less the hit threshold is -16.8%.
To `CCOc1ccc2nc(/N=C/c3c(C)[nH]n(-c4ccc(C)cc4)c3=O)sc2c1` belongs 102% (active); to `CC(=O)c1c(N2CCN(Cc3ccccc3)CC2)[nH]c(-c2ccccc2)nc1=S`, 22.7% (active); to `Cc1ccc(/C(O)=C2\C(=O)C(=O)N(Cc3cccnc3)C2c2ccccc2[N+](=O)[O-])cc1` (configuration not stated), -16%.
In the case of `Cc1ccccc1NC(=O)CN1C(=O)S/C(=C\c2ccc(-c3cccc(C(=O)O)c3C)o2)C1=O`, the activity change, less the hit threshold was -22.4%.
In the case of `Cc1cc(NC(=O)CCCn2cnc([N+](=O)[O-])n2)no1`, the activity change, less the hit threshold is -14.3%.
Turning to `CC(C)CCn1c(=S)[nH]c2ncccc2c1=O`, the activity change, less the hit threshold was -3.7%.
Turning to `S=c1[nH]c(-c2ccccc2)cs1`, the activity change, less the hit threshold was 61.9% (active).
As for `COc1ccc(N2CCN(CC(O)COc3ccc(F)cc3)CC2)cc1` (configuration not stated), the activity change, less the hit threshold is -24.2%.
`COc1cccc(OC)c1OCCOCCN1CCN(C)CC1`: the activity change, less the hit threshold is -21%.
Take `S=c1nc(Cc2ccc(Cl)cc2)[nH]c2ccccc12`: the activity change, less the hit threshold was 28.2% (active).
On to `COc1cc(S(=O)(=O)n2cnc(C)c2)ccc1Cl`, for which the activity change, less the hit threshold is -21.2%.
